PubChem BioAssay AID1159580 (chemical genetic matrix, 2015)
Screen size: about 5,500 compounds; about 2,000 (36%) were called active. Not shown: some 18% with an inconclusive outcome. Rule as the data show it: active = normalized growth mostly below about 0.91 (no sharp cut-off); inconclusive = no clear call, values can overlap the other calls; inactive = mostly above about 0.92. The list shows a part of the results.

Experiment: chemical genetic growth profiling, strain panel (AID 1159580);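 also: tested at 20 µM; growth read once vehicle control cultures reached saturation at 30 °C; 1 = growth at the plate median or of vehicle wells; lower values mean less growth of the strain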
Conditions: growth OD

Measured: normalized growth

CN[C@@H]1C(O)[C@@H](O[C@@H]2[C@@H](O)[C@H](O[C@H]3OC(CN)=CC[C@H]3N)[C@@H](N)C[C@H]2N)OC[C@]1(C)O (some centres undefined)
inactive: S. cerevisiae deletion strains, locus YJR075W, strain HOC1, active compounds read low 1.02 | S. cerevisiae deletion strains, locus YKL009W, strain mrt4, active compounds read low 1.01 | S. cerevisiae deletion strains, locus YKL068W, active compounds read low 0.996 | S. cerevisiae deletion strains, locus YKL085W, strain MDH1 (second series), active compounds read low 1 | S. cerevisiae deletion strains, locus YKL085W, strain MDH1, active compounds read low 1 | S. cerevisiae deletion strains, locus YKL160W, strain elf1, active compounds read low 1.02 | S. cerevisiae deletion strains, locus YKL190W, strain CNB1, active compounds read low 1.02 | S. cerevisiae deletion strains, locus YKR001C, strain vps1, active compounds read low 0.993 | S. cerevisiae deletion strains, locus YKR026C, strain gcn3, active compounds read low 1 | S. cerevisiae deletion strains, locus YKR091W, strain srl3, active compounds read low 1.01 | S. cerevisiae deletion strains, locus YLL001W, strain dnm1, active compounds read low 1.03 | S. cerevisiae deletion strains, locus YLL026W, active compounds read low 1.02 | S. cerevisiae deletion strains, locus YLL041C, strain sdh2, active compounds read low 1.02 | S. cerevisiae deletion strains, locus YLR027C, strain aat2, active compounds read low 1.02 | S. cerevisiae deletion strains, locus YLR039C, strain RIC1, active compounds read low 1.13 | S. cerevisiae deletion strains, locus YLR058C, strain SHM2, active compounds read low 1.02 | S. cerevisiae deletion strains, locus YLR102C, strain apc9, active compounds read low 0.993 | S. cerevisiae deletion strains, locus YLR113W, strain HOG1, active compounds read low 0.949 | S. cerevisiae deletion strains, locus YLR221C, strain rsa3, active compounds read low 0.984 | S. cerevisiae deletion strains, locus YLR258W, strain gsy2, active compounds read low 1.01 | S. cerevisiae deletion strains, locus YLR262C, strain YPT6 (second series), active compounds read low 1.03 | S. cerevisiae deletion strains, locus YLR262C, strain YPT6, active compounds read low 1.09 | S. cerevisiae deletion strains, locus YLR268W, strain sec22, active compounds read low 1.01 | S. cerevisiae deletion strains, locus YLR320W, strain mms22, active compounds read low 0.988 | S. cerevisiae deletion strains, locus YLR330W, strain CHS5, active compounds read low 1.01 | S. cerevisiae deletion strains, locus YLR342W, strain FKS1 (second series), active compounds read low 1.05 | S. cerevisiae deletion strains, locus YLR342W, strain FKS1, active compounds read low 1.02 | S. cerevisiae deletion strains, locus YLR357W, strain rsc2, active compounds read low 1.03 | S. cerevisiae deletion strains, locus YLR370C, strain arc18, active compounds read low 1.02 | S. cerevisiae deletion strains, locus YLR371W, strain rom2, active compounds read low 0.995 | S. cerevisiae deletion strains, locus YLR384C, strain iki3, active compounds read low 1.01 | S. cerevisiae deletion strains, locus YLR418C, strain cdc73, active compounds read low 1.02 | S. cerevisiae deletion strains, locus YML016C, strain PPZ1, active compounds read low 1.02 | S. cerevisiae deletion strains, locus YML120C, strain ndi1, active compounds read low 1.02 | S. cerevisiae deletion strains, locus YML124C, strain tub3, active compounds read low 0.991 | S. cerevisiae deletion strains, locus YMR058W, strain fet3, active compounds read low 1.03 | S. cerevisiae deletion strains, locus YMR078C, strain ctf18, active compounds read low 0.996 | S. cerevisiae deletion strains, locus YMR125W, strain sto1, active compounds read low 1 | S. cerevisiae deletion strains, locus YMR129W, active compounds read low 1.01 | S. cerevisiae deletion strains, locus YMR205C, strain PFK2, active compounds read low 1.02 | S. cerevisiae deletion strains, locus YMR223W, strain ubp8, active compounds read low 1 | S. cerevisiae deletion strains, locus YMR231W, strain pep5, active compounds read low 1 | S. cerevisiae deletion strains, locus YMR263W, strain SAP30, active compounds read low 1.05 | S. cerevisiae deletion strains, locus YMR307W, strain GAS1, active compounds read low 1.01 | S. cerevisiae deletion strains, locus YNL067W, strain RPL9B, active compounds read low 1.04 | S. cerevisiae deletion strains, locus YNL071W, strain lat1, active compounds read low 1.02 | S. cerevisiae deletion strains, locus YNL128W, strain TEP1, active compounds read low 1.04 | S. cerevisiae deletion strains, locus YNL153C, strain GIM3, active compounds read low 1.03 | S. cerevisiae deletion strains, locus YNL183C, strain NPR1, active compounds read low 0.93 | S. cerevisiae deletion strains, locus YNL209W, strain ssb2, active compounds read low 1.01 | S. cerevisiae deletion strains, locus YNL233W, strain BNI4, active compounds read low 1.02 | S. cerevisiae deletion strains, locus YNL248C, strain rpa49, active compounds read low 0.992 | S. cerevisiae deletion strains, locus YNL250W, strain rad50, active compounds read low 1 | S. cerevisiae deletion strains, locus YNL271C, strain bni1, active compounds read low 1 | S. cerevisiae deletion strains, locus YNL298W, strain CLA4, active compounds read low 1 | S. cerevisiae deletion strains, locus YNL307C, strain MCK1, active compounds read low 0.999 | S. cerevisiae deletion strains, locus YNL322C, strain KRE1 (second series), active compounds read low 0.996 | S. cerevisiae deletion strains, locus YNL322C, strain KRE1, active compounds read low 1.02 | S. cerevisiae deletion strains, locus YNR049C, strain mso1, active compounds read low 1.04 | S. cerevisiae deletion strains, locus YNR052C, strain pop2, active compounds read low 0.987 | S. cerevisiae deletion strains, locus YOL006C, strain TOP1, active compounds read low 1.19 | S. cerevisiae deletion strains, locus YOL012C, strain htz1 2.02 | S. cerevisiae deletion strains, locus YOL147C, strain pex11, active compounds read low 0.986 | S. cerevisiae deletion strains, locus YOR001W, strain rrp6, active compounds read low 1.03 | S. cerevisiae deletion strains, locus YOR061W, strain CKA2, active compounds read low 1.02 | S. cerevisiae deletion strains, locus YOR070C, strain gyp1, active compounds read low 1 | S. cerevisiae deletion strains, locus YOR080W, strain dia2, active compounds read low 1 | S. cerevisiae deletion strains, locus YOR083W, strain WHI5, active compounds read low 0.992 | S. cerevisiae deletion strains, locus YOR106W, strain vam3, active compounds read low 1.03 | S. cerevisiae deletion strains, locus YOR136W, strain idh2, active compounds read low 0.991 | S. cerevisiae deletion strains, locus YOR144C, strain elg1, active compounds read low 0.991 | S. cerevisiae deletion strains, locus YOR184W, strain ser1, active compounds read low 1.01 | S. cerevisiae deletion strains, locus YOR231W, strain MKK1, active compounds read low 0.952 | S. cerevisiae deletion strains, locus YOR265W, strain rbl2, active compounds read low 1 | S. cerevisiae deletion strains, locus YOR270C, strain vph1, active compounds read low 1.05 | S. cerevisiae deletion strains, locus YOR290C, strain snf2, active compounds read low 0.979 | S. cerevisiae deletion strains, locus YPL051W, strain arl3, active compounds read low 1.01 | S. cerevisiae deletion strains, locus YPL055C, strain LGE1, active compounds read low 1.09 | S. cerevisiae deletion strains, locus YPL078C, strain atp4, active compounds read low 1.03 | S. cerevisiae deletion strains, locus YPL106C, strain sse1, active compounds read low 1.02 | S. cerevisiae deletion strains, locus YPL240C, strain hsp82, active compounds read low 1.01 | S. cerevisiae deletion strains, locus YPL256C, strain CLN2, active compounds read low 0.96 | S. cerevisiae deletion strains, locus YPR119W, strain clb2, active compounds read low 0.984 | S. cerevisiae deletion strains, locus YPR141C, strain kar3, active compounds read low 1 | S. cerevisiae deletion strains, locus YPR163C, strain tif3, active compounds read low 0.966 | S. cerevisiae deletion strains, locus YPR167C, strain met16, active compounds read low 0.999 | S. cerevisiae deletion strains, strain wtn01, active compounds read low 1.01 | S. cerevisiae strains, strain wild type, active compounds read low 1.01
active: S. cerevisiae deletion strains, locus YOR069W, strain VPS5, active compounds read low 1.11 [resistant]
